system: Tyrosine-protein kinase ABL1 (Homo sapiens), P00519 [H396P]; conditions: at 0.1 µM

Row | Compound | inhibition [%]
1 | CN1CCN(C(=O)c2ccc(NC(=O)Nc3ccc(N(C)c4ccnc(Nc5ccc(CS(C)(=O)=O)cc5)n4)cc3)cc2)CC1 | 18.1
2 | CC(C)c1ccc2c(c1)NC(=O)/C2=N/Nc1ccc(S(N)(=O)=O)cc1 | 5.36
3 | C[C@@H](Oc1cc(-n2cnc3ccc(OC[C@@H](O)CO)cc32)sc1C(N)=O)c1ccccc1Cl | 0
4 | CN(C)CCCn1c(-c2nonc2N)nc2cnccc21 | 2.64
5 | O=C1Nc2ccc(-c3cccnc3)cc2C1=Cc1cc(Br)c(O)c(Br)c1 | 3.44
6 | CC(C)c1ccc(Nc2nccc(-c3cnn4ncccc34)n2)cc1 | 3.09
7 | N#Cc1cccc(Nc2nccc(-c3cnn4ncccc34)n2)c1 | 13.6
8 | Cc1ccc(NC(=O)CC2CC2)cc1-c1ccc(C(=O)NCC2CC2)cc1 | 6.77
9 | Cc1ccc2c(c1)/C(=N/Nc1ccc(S(N)(=O)=O)cc1)C(=O)N2 | -0.31
10 | CCS(=O)(=O)c1ccc(OC)c(Nc2nccc(N(C)c3ccc4c(C)n[nH]c4c3)n2)c1 | 61.1
11 | Nc1nccc(-c2c(-c3ccc(F)cc3)nn3cc(C(F)(F)F)ccc23)n1 | 0.65
12 | N#Cc1c(NC(=O)c2ccccc2F)sc2c1CCCC2 | 0.3
13 | Cc1cc(Cl)cc2c1NC(=O)C2=NNc1ccc(S(N)(=O)=O)cc1 | 2.97
14 | c1ccc(Cc2nc3ccc(Nc4ncnc5ccccc45)cc3[nH]2)cc1 | 1.27
15 | Cc1ccc(O)cc1Nc1ccnc2ccc(S(C)(=O)=O)cc12 | 94.8
16 | COc1cc(/C=N/Nc2ncnc3c2cnn3C(C)C)ccc1O | 34.7
17 | FC(F)(F)c1ccc(-c2nn3ncccc3c2-c2ccnc(Nc3ccc4c(c3)OCCO4)n2)cc1 | 0.37

Row | Compound | inhibition [%]
18 | Nc1ccc(C#Cc2cncnc2Nc2ccc(OCc3cccc(F)c3)c(Cl)c2)cc1 | 2.21
19 | COc1cc2ncn(-c3cc(OCc4ccccc4S(C)(=O)=O)c(C#N)s3)c2cc1OC | 12.2
20 | NS(=O)(=O)c1ccc(NC=C2C(=O)Nc3ccc4ncsc4c32)cc1 | 10.9
21 | Nc1nccc(-c2c(-c3ccc(F)cc3)ncn2CCCN2CCOCC2)n1 | 2.47
22 | O=C1Nc2ccccc2/C1=C/Nc1ccc2[nH]c(=O)[nH]c2c1 | 7.55
23 | Cc1ccc(C(=O)NC2CC2)cc1-c1ccc2[nH]ncc2c1 | -1.68
24 | COC(=O)c1cncc(/C=C/c2c(C)cc(O)cc2C)c1 | 13.3
25 | COc1cc(Nc2nccc(-c3cnn4ncccc34)n2)cc(OC)c1 | 11.9
26 | COc1ccc2ncnc(Nc3ccc(OCc4ccccc4)cc3)c2c1 | 1.73
27 | CCn1c(-c2nonc2N)nc2ccc(F)cc21 | 4.55
28 | NC(=O)c1cccc(Nc2nccc(Nc3cccc(F)c3)n2)c1 | 9.26
29 | CN(C)C(=O)O[C@H]1CN[C@H](C#Cc2cc3ncnc(Nc4ccc(OCc5cccc(F)c5)c(Cl)c4)c3s2)C1 | 2.06
30 | COc1cc2ncnc(Nc3ccc(C)c(O)c3)c2cc1OC | 48.1
31 | COc1cccc(-n2ncc3c(N/N=C/c4ccc(C)cc4)ncnc32)c1 | 28.1
32 | COC(=O)c1ccc2c(c1)C(=Cc1cc(Br)c(O)c(Br)c1)C(=O)N2 | 4.03
33 | Cc1ccc(Nc2ccnc(Nc3cccc(C(N)=O)c3)n2)cc1O | 76.5
34 | NS(=O)(=O)c1ccc(-c2cc3ccncc3cc2OCc2ccccc2)cc1 | 4.66

— ChEMBL document CHEMBL1961873, “Compounds: GSK PKIS; Assays: Nanosyn kinase panel” (2012)
